This passage reports binding signal results from paper PMC7862700, “An all-to-all approach to the identification of sequence-specific readers for epigenetic DNA modifications on cytosine”.

What all share (test): DAPPL (digital affinity profiling via proximity ligation, sequencing); 10 mM Tris-HCl pH 7.5, 50 mM NaCl, 1 mM DTT, 4% glycerol, room temperature, 30 min; GST-TFs on glutathione beads, 16-mer random dsDNA library, 0.1% formaldehyde crosslink after washing; high values mean tight binding
One assay addresses T1, FLI1 (Homo sapiens, UniProt Q01543 1-452).
T1 sequence: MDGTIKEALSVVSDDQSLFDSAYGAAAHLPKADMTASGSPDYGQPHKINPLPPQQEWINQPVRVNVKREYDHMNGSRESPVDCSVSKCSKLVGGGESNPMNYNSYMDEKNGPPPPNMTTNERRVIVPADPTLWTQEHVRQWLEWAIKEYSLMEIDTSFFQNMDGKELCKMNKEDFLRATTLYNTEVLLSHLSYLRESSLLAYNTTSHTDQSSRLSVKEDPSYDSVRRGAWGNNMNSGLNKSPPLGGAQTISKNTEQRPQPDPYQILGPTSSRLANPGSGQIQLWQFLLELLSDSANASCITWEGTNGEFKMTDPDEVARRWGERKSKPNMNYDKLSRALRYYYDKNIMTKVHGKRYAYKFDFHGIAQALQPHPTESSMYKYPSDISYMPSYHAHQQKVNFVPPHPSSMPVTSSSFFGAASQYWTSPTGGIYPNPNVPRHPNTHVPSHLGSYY
Particulars: protein: recombinant; tags: N-terminal GST; dsDNA, one strand shown. A digest of the protocol:
(§1)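 Beads coated with glutathione captured GST-fused human transcription factors that had been expressed in yeast, and the factors were then given DNA barcodes and pooled with a tag-only sample. The pools were incubated with 200 nmole of a random double-stranded 16-mer DNA library in Tris/NaCl/DTT/glycerol buffer for 30 min at room temperature, washed, crosslinked with 0.1% formaldehyde and proximity-ligated with BsaI/T4 ligase at 37 °C for 1 h. PCR amplification and Illumina NextSeq500 sequencing came last. Binding signal is each hexamer's read frequency for a factor divided by its frequency for the tag-only sample.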

A further assay has as its target T2, ELK1 (Homo sapiens, UniProt P19419 1-428).
T2 sequence: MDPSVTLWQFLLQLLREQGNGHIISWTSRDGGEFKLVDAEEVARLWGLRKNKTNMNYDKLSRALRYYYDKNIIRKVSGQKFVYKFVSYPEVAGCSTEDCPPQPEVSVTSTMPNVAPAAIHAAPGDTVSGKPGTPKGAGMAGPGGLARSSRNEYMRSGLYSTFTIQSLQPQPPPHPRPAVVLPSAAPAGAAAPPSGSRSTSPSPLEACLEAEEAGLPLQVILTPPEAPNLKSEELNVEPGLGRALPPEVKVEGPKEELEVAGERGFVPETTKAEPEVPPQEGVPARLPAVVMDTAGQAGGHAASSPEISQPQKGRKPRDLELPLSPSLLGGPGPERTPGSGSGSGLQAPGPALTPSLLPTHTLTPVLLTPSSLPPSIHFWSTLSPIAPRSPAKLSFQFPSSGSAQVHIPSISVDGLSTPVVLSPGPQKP
Particulars: protein: recombinant; tags: N-terminal GST; dsDNA, one strand shown. A digest of the protocol: as §1

A further assay addresses T3, GABPA (Homo sapiens, UniProt Q06546 1-454).
T3 sequence: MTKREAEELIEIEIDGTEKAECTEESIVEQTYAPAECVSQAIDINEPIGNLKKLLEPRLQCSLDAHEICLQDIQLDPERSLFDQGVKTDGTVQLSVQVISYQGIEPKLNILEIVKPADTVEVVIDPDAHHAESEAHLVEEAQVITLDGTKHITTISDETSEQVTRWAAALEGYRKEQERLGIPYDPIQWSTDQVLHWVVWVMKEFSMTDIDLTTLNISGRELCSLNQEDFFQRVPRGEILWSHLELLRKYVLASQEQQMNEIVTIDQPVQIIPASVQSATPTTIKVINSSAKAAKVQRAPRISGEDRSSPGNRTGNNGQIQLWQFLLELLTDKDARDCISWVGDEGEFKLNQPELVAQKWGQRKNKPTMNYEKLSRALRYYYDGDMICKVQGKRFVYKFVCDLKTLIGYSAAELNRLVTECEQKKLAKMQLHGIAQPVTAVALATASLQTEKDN
Particulars: protein: recombinant; tags: N-terminal GST; dsDNA, one strand shown. A digest of the protocol:
as §1

A further assay addresses T4, ERG (Homo sapiens, UniProt P11308 1-479).
T4 sequence: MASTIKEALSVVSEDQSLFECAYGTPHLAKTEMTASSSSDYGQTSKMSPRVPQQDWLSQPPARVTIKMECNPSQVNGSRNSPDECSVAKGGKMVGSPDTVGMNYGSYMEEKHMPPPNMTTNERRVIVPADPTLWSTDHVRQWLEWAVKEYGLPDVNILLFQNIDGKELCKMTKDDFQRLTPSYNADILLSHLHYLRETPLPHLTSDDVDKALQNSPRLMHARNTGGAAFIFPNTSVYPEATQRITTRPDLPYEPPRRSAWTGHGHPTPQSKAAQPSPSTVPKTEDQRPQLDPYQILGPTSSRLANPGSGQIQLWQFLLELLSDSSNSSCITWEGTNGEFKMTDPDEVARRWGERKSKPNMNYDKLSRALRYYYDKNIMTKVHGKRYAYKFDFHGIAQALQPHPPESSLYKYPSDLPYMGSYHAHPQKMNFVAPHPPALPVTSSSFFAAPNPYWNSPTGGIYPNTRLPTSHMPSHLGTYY
Particulars: protein: recombinant; tags: N-terminal GST; dsDNA, one strand shown. The method, boiled down: as §1

Another assay addresses ELF1 (Homo sapiens, UniProt P32519 1-619). Particulars: protein: recombinant; tags: N-terminal GST; dsDNA, one strand shown. A digest of the protocol: as §1
For the next assay, the target named is T5, EHF (Homo sapiens, UniProt Q9NZC4 1-300).
T5 sequence: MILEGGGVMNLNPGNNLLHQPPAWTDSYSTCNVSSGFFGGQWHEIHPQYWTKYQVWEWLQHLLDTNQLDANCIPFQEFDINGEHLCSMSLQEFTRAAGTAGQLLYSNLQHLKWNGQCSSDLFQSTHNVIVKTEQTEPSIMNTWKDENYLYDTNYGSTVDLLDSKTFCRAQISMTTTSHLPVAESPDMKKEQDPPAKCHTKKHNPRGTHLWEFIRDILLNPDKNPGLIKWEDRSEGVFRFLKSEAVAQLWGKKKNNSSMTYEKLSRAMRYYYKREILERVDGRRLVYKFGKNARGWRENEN
Particulars: protein: recombinant; tags: N-terminal GST; dsDNA, one strand shown. A digest of the protocol:
as §1

In another assay the target is SPI1 (Homo sapiens, UniProt P17947 1-270). Particulars: protein: recombinant; tags: N-terminal GST; dsDNA, one strand shown. A digest of the protocol: as §1
Another assay addresses SPIB (Homo sapiens, UniProt Q01892 1-262). Particulars: protein: recombinant; tags: N-terminal GST; dsDNA, one strand shown. The method, boiled down: as §1
The next assay concerns the target T6, ELK3 (Homo sapiens, UniProt P41970 1-407).
T6 sequence: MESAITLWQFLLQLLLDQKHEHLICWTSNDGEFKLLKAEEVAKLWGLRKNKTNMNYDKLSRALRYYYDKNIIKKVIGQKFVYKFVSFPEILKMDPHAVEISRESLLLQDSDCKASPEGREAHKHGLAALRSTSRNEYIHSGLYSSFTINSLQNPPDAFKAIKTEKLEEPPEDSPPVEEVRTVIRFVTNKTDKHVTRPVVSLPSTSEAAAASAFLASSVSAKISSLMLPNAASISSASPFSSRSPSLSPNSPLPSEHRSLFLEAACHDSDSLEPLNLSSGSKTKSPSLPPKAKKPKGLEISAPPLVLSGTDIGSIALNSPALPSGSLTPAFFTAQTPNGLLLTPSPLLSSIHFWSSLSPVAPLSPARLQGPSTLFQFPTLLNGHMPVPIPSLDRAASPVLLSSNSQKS
Particulars: protein: recombinant; tags: N-terminal GST; dsDNA, one strand shown. The method, boiled down:
as §1

The target of the next assay is T7, FEV (Homo sapiens, UniProt Q99581 1-238).
T7 sequence: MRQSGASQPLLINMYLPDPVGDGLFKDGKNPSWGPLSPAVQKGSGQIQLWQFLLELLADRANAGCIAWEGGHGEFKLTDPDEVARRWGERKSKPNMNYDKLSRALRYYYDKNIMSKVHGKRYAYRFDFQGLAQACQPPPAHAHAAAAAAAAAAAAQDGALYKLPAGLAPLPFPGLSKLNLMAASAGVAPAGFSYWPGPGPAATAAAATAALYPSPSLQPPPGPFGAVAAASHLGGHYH
Particulars: protein: recombinant; tags: N-terminal GST; dsDNA, one strand shown. A digest of the protocol: as §1

The target in a further assay is ETV5 (Homo sapiens, UniProt P41161 1-510). Particulars: protein: recombinant; tags: N-terminal GST; dsDNA, one strand shown. A digest of the protocol:
as §1

The target of a further assay is HSF1 (Homo sapiens, UniProt Q00613 1-529). Particulars: protein: recombinant; tags: N-terminal GST; chain copies: 3; dsDNA, one strand shown. A digest of the protocol:
as §1

A further assay has as its target T8, SPIC (Homo sapiens, UniProt Q8N5J4 1-248).
T8 sequence: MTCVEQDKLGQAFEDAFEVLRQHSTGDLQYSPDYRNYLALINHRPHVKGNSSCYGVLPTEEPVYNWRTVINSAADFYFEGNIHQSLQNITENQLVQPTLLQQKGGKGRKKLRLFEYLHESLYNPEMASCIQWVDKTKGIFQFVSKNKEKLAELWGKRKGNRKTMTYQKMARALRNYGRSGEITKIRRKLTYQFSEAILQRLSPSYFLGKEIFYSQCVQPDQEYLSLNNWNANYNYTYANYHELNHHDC
Particulars: protein: recombinant; tags: N-terminal GST; dsDNA, one strand shown. A digest of the protocol:
as §1

Another assay addresses ELF4 (Homo sapiens, UniProt Q99607 1-663). Particulars: protein: recombinant; tags: N-terminal GST; dsDNA, one strand shown. A digest of the protocol: as §1
In another assay the target is T9, ELK4 (Homo sapiens, UniProt P28324-2 1-405).
T9 sequence: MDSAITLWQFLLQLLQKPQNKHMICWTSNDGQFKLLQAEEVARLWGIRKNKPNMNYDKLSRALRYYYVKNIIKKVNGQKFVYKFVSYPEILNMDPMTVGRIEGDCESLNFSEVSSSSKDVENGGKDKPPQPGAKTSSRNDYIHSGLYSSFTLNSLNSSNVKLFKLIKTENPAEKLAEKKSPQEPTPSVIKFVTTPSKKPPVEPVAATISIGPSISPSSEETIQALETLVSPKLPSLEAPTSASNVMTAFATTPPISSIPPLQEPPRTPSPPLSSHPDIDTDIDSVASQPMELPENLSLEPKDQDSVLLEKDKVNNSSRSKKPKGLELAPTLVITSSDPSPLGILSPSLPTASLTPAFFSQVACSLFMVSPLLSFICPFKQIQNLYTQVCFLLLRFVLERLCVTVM
Particulars: protein: recombinant; tags: N-terminal GST; dsDNA, one strand shown. A digest of the protocol:
as §1

A further assay deals with T10, ETV2 (Homo sapiens, UniProt O00321 1-342).
T10 sequence: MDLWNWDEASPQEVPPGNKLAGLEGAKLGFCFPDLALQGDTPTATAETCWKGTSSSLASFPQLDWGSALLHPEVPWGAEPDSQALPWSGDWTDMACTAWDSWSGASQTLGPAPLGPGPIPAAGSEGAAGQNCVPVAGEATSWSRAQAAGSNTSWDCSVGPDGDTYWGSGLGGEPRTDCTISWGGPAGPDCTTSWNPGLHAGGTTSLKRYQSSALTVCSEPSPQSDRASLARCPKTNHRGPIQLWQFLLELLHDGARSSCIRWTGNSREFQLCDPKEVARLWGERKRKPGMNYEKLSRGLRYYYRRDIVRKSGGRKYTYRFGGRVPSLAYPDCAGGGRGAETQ
Particulars: protein: recombinant; tags: N-terminal GST; dsDNA, one strand shown. The method, boiled down: as §1

Another assay concerns the target T11, ELF3 (Homo sapiens, UniProt P78545 1-371).
T11 sequence: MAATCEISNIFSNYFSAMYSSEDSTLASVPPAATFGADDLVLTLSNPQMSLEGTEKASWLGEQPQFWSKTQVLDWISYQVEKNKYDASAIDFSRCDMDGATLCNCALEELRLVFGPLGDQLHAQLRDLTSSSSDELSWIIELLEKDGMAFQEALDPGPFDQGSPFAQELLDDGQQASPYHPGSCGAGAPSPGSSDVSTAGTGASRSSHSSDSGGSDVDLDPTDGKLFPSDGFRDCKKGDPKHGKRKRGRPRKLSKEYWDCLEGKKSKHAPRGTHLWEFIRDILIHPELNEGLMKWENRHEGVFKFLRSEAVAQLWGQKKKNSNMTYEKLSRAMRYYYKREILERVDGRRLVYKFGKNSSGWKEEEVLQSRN
Particulars: protein: recombinant; tags: N-terminal GST; dsDNA, one strand shown. The method, boiled down:
as §1

In the next assay the target is CRX (Homo sapiens, UniProt O43186 1-299). Particulars: protein: recombinant; tags: N-terminal GST; dsDNA, one strand shown. The method, boiled down:
as §1

A further assay addresses ETV1 (Homo sapiens, UniProt P50549 1-477). Particulars: protein: recombinant; tags: N-terminal GST; dsDNA, one strand shown. The method, boiled down: as §1

SPIB, sequence (Q01892 whole entry): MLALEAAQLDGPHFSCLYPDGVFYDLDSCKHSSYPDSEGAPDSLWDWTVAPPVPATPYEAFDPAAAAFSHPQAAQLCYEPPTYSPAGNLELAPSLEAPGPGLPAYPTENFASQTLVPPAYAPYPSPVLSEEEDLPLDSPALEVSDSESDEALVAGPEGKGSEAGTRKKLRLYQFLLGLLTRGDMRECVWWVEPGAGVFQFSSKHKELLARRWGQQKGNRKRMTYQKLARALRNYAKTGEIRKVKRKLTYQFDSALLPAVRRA
ELF1, sequence (P32519 whole entry): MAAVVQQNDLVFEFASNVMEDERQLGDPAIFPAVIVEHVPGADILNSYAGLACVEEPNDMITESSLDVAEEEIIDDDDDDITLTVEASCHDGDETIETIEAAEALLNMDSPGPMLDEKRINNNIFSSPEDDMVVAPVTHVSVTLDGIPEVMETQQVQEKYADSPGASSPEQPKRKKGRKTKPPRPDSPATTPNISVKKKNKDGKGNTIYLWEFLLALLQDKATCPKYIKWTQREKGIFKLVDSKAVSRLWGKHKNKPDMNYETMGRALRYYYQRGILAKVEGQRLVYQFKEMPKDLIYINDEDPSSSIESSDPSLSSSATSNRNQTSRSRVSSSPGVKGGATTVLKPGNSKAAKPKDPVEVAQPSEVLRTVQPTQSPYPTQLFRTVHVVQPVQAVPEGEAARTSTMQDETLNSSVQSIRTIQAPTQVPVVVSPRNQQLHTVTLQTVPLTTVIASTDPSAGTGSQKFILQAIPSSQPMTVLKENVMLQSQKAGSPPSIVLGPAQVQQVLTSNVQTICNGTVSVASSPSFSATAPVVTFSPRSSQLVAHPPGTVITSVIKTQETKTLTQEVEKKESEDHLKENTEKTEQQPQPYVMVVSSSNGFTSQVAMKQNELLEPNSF
HSF1, sequence (Q00613 whole entry): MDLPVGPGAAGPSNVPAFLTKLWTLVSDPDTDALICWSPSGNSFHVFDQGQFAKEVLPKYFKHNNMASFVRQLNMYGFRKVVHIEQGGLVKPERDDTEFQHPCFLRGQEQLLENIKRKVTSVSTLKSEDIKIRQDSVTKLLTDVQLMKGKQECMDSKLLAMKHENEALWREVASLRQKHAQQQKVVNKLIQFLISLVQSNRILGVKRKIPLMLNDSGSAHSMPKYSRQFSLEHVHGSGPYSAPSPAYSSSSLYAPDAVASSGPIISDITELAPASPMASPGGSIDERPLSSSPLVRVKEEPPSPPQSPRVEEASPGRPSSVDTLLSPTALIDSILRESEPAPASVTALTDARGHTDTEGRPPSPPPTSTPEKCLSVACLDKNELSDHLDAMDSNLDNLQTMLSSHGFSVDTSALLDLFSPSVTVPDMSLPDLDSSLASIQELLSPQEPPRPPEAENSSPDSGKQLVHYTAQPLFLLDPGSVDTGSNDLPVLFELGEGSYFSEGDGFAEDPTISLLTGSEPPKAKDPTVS
CRX, sequence (O43186 whole entry): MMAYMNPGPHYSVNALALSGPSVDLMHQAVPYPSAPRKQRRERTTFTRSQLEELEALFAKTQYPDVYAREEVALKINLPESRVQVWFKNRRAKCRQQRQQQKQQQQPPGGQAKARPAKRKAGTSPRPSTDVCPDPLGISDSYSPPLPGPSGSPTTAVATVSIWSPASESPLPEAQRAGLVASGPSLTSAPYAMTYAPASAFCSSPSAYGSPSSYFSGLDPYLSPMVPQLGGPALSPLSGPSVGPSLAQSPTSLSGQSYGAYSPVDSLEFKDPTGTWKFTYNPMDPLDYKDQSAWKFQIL
ETV1, sequence (P50549 whole entry): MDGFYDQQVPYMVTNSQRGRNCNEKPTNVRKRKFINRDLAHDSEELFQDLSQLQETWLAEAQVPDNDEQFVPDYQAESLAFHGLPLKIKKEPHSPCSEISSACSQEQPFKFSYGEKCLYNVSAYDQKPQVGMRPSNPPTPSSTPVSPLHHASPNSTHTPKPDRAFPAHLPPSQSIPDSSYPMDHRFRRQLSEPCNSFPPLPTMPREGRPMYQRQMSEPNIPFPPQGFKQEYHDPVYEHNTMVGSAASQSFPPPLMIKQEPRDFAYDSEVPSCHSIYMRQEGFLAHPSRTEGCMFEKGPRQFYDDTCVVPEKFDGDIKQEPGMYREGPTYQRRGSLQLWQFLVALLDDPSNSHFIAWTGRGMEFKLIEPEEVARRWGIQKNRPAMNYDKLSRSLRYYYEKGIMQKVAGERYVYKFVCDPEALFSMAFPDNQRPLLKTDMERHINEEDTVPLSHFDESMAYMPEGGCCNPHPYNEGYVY
ELF4, sequence (Q99607 whole entry): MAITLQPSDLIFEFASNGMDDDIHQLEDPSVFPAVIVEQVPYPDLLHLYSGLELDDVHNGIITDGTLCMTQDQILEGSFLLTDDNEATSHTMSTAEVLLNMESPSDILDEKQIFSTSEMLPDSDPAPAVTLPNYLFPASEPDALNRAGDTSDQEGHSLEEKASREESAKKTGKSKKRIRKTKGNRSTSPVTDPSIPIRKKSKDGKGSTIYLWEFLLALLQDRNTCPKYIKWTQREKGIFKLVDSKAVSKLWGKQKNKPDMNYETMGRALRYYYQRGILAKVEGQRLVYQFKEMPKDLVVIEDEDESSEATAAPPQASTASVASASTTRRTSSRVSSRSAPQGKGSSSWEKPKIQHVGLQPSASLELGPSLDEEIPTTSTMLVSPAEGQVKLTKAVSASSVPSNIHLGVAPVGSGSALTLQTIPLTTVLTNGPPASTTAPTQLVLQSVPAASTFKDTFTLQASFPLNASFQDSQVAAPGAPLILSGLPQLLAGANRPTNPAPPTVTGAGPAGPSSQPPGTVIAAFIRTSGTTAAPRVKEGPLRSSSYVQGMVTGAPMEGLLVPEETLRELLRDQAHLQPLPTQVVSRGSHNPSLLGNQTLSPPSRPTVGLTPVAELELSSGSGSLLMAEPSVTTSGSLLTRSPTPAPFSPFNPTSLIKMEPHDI
ETV5, sequence (P41161 whole entry): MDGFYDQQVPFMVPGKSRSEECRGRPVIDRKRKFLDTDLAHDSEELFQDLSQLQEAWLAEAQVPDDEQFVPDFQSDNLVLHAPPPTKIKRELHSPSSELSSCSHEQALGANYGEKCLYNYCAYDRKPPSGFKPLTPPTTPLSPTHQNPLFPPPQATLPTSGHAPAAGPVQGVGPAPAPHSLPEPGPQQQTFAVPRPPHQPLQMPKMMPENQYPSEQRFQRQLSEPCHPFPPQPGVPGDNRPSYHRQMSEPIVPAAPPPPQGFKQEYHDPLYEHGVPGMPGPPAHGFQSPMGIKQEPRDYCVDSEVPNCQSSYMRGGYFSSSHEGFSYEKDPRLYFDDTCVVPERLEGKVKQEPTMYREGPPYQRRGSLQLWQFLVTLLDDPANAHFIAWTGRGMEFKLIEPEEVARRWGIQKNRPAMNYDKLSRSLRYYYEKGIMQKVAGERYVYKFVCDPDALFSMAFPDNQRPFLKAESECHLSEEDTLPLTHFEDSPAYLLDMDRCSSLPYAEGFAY

As to AGTATC, the binding signal with FLI1 is 1.09 fold enrichment (6-mer frequency, TF over GST control); with ELK1, 1.13 fold enrichment (6-mer frequency, TF over GST control); with GABPA it was 1.11 fold enrichment (6-mer frequency, TF over GST control); with ERG it was 1.08 fold enrichment (6-mer frequency, TF over GST control); in the assay with ELF1 it was 1.13 fold enrichment (6-mer frequency, TF over GST control); with EHF, 1.19 fold enrichment (6-mer frequency, TF over GST control). In addition, the binding signal in the assay with SPI1 is 1.13 fold enrichment (6-mer frequency, TF over GST control); with SPIB, 1.2 fold enrichment (6-mer frequency, TF over GST control); in the assay with ELK3, 1.17 fold enrichment (6-mer frequency, TF over GST control); with FEV, 1.12 fold enrichment (6-mer frequency, TF over GST control); with ETV5, 1.18 fold enrichment (6-mer frequency, TF over GST control); with HSF1 it was 1.03 fold enrichment (6-mer frequency, TF over GST control). The binding signal with SPIC is 1.14 fold enrichment (6-mer frequency, TF over GST control); with ELF4, 1.12 fold enrichment (6-mer frequency, TF over GST control); with ELK4, 1.1 fold enrichment (6-mer frequency, TF over GST control); with ETV2, 1.26 fold enrichment (6-mer frequency, TF over GST control); with ELF3 it was 1.16 fold enrichment (6-mer frequency, TF over GST control); with CRX it was 1.03 fold enrichment (6-mer frequency, TF over GST control). The binding signal with ETV1 is 1.07 fold enrichment (6-mer frequency, TF over GST control).
